Rows were chosen to be rich in hits. Some 19% of all compounds tested hit in one or more screens of this group.
HT1080NT lethal: kills 2HG-producing HT-1080-NT fibrosarcoma cells; HT-1080-NT fibrosarcoma viability, CellTiter-Glo ATP luminescence, 48 h; Potency, µM (titrated, usually from 46.1 µM), without a hit: top-dose activity, negative = less viability, most hits filed as cytotoxic; actives 1.6% (n = 360,000);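 further: NT is the 2HG producing partner of a matched IDH1 knockdown line; potency means the concentration at half of the fitted maximal effect; 0% = DMSO-treated cells and -100% = media-only wells without cells; nearly all actives have a fitted effect of over 55% in size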
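750 cells/well, RPMI + 5% FBS; 2 h settle, compound pin-transfer, 48 h at 37 degrees C. CellTiter-Glo 10 min RT, luminescence. Normalized to DMSO and media-only wells.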
HT1080 IDH1KD tx: kills HT-1080 cells with IDH1 knockdown. HT-1080 IDH1 knockdown viability, ATP luminescence, 48 h. Potency, µM (highest dose often 46.1 µM), for the others: at the highest dose activity, negative = toxicity, actives largely listed as cytotoxic. actives 2% (n = 360,000). AID 686971;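 further: potency means the concentration at half of the fitted maximal effect; 0% = DMSO wells and -100% = cell-free medium wells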
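Cytotoxicity counter-line: IDH1KD HT-1080, 48 h, CellTiter-Glo. Curves classed by r2, magnitude and activity.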
ELG1 DNA repair: blocks ELG1-dependent DNA repair in HEK293T cells; HEK293T ELG1-luciferase reporter, luminescence, 16 h; DNA damage induced by 5-fluorouridine; Potency, µM (doses to about 46.1 µM), for the others: at the highest dose activity change, negative = inhibition, hits mostly inhibitors; actives 2.3% (n = 330,000); further: potency means the concentration at half of the fitted maximal effect; nearly all actives have a fitted effect of over 55% in size
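Reporter activity after DNA damage by 5-fluorouridine is monitored. Compound-treated cells incubate 16 hr at 37 °C, then ONE-Glo is added for 30 min before luminescence reading.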
IL1B secr inh: blocks inflammasome-driven IL-1 beta release. activity change, % at 57.5 µM. THP-1 LPS/ATP IL-1B secretion, AlphaLISA, 16 h; active compounds read low. AID 743279. actives 4.7% (n = 360,000); in the data active means activity change below about -50%; inconclusive means mostly about -30% to -49%
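Secreted IL-1B measured by AlphaLISA bead assay after 16 h compound exposure of THP-1 cells; compounds (final up to 57.5 uM) added 1 h before LPS (250 ng/mL) and ATP (1.25 mM) stimulation; lower signal means less secretion.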
DT40 TDP1 CPT: growth inhibition of DT40 Tdp1-/-;hTDP1 cells with camptothecin (screen for TDP1 inhibitors) | actives 12% (n = 420,000) | Potency, µM (titrated, usually from 46.2 µM), inactives show top-dose activity change, negative = growth inhibition, usual class: inhibitors | chicken DT40 Tdp1-/-;hTDP1 cells + 20 nM CPT, ATP luminescence, 48 h; further: potency means the concentration at half of the fitted maximal effect; nearly all actives have a fitted effect of over 55% in size
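Cell growth measured by CellTiter-Glo luminescence after a minimum 48 h, 37 C compound exposure with 20 nM CPT in Tdp1-knockout DT40 cells stably expressing hTDP1, seeded 400/well; qHTS titration format.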
DT40 TDP1 no CPT: qHTS for Inhibitors of human tyrosyl-DNA phosphodiesterase 1 (TDP1): qHTS in cells in absence of CPT; AID 686978, 2013; actives 15% (n = 420,000); DT40 Tdp1-/- hTDP1 cells, no CPT, ATP luminescence, 48 h; Potency, µM (series often up to 46.2 µM), inactives show at the highest dose activity change, negative = growth inhibition, most hits filed as inhibitors; further: potency means the concentration at half of the fitted maximal effect; nearly all actives have a fitted effect of over 55% in size
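Chicken DT40 Tdp1-/- cells complemented with human TDP1, screened without camptothecin (DMSO vehicle only), 400 cells/well. Compounds pin-transferred, cells incubated at 37 °C for at least 48 hr. Growth read as ATP-dependent luminescence (CellTiter-Glo, 30 min at RT).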
An asterisk follows results filed as active; ? = inconclusive; . = no result shown; [ ] = dose if it differs, or a comment. Unless noted, the call rests on the fitted dose curve; in most records, active means well fitted curve in the direction sought with a large enough effect; inconclusive means small, poorly fitted or top-dose-only effect, or another doubt; inactive means no such curve, though single readings can be large; an effect the other way counts as inactive or inconclusive. Unless noted, on the % scale 0 is the no-effect control and ±100 the full control effect.

SMILES | HT1080NT lethal | HT1080 IDH1KD tx | ELG1 DNA repair | IL1B secr inh | DT40 TDP1 CPT | DT40 TDP1 no CPT
FC(F)(F)c1ccc(-c2noc(-c3ccccc3Br)n2)cc1 | . | . | . | . | 16µM* | ?
O=C(NCCCNC(=O)c1cnccn1)c1ccc(Cl)cc1 | 8% | 7% | -6% | 15 | 23% | 2%
C=CCc1ccc(OCCOCCOc2cccc3cccnc23)c(OC)c1 | -22% | -22% | -13% | -12 | ? | 29µM*
Cc1noc(-c2ccc(N(C)Cc3ccccc3)c([N+](=O)[O-])c2)n1 | . | . | . | . | 21µM* | 16µM*
Cc1cc(=O)cc2oc3cc(N)c(-c4c(C)cc(O)cc4O)c(C)c3nc1-2 | . | . | . | . | 5% | -24%
Cc1ccc(NC(=O)NCCc2c(C)nn(C)c2C)cc1Cl | . | . | . | . | ? | 23µM*
CC(C)C(=O)N1CCN(c2ccccc2NC(=O)c2ccco2)CC1 | 11% | 4% | -12% | 16 | -10% | ?
CCOc1cccc(C(=O)Nc2ccc(N(CC)CC)cc2)c1 | -26% | -27% | -7% | -14 | 21µM* | ?
CC(C)N1CCN(C(=O)c2ccc(NC(=O)c3ccc(Br)o3)cc2)CC1 | ? | 13% | 17% | -8 | -1% | 2%
CC(C)Oc1ccc(C(CCNCc2ccc(O)cc2)c2ccccc2)cc1 (stereo not drawn) | ? | ? | 9% | -91* | 5.8µM* | 4.1µM*
Cc1oc(-c2cc(F)ccc2F)nc1CN(C)Cc1ccc2nccnc2c1 | 1% | 3% | ? | 22 | ? | 16µM*
CCCn1c2ccccc2c2nnc(SC(CC)C(=O)Nc3cc(C)on3)nc21 (stereo not drawn) | -13% | -13% | 23µM* | ? | ? | 29µM*
CCOc1ccc(N2C(=O)/C(=C\c3ccc(O)c(OC)c3)S(=O)(=O)C2c2cccc([N+](=O)[O-])c2)cc1 (stereo not drawn) | -1% | 7% | -23% | -2 | 18µM* | ?
Cc1ccc2ccccc2c1C(O)c1ncc(-c2ccc(F)cc2)[nH]1 (stereo not drawn) | -1% | -26% | . | 19 | ? | ?
Cc1cc(C)c2c(c1)c1nnc(SCCN3CCOCC3)nc1n2C | -2% | 4% | -3% | -1 | -8% | 8.2µM*
Cc1c(C(=O)NCC(C)(C)N2CCOCC2)cnn1-c1ncc2c(n1)-c1ccccc1CC2 | . | . | . | . | ? | -27%
CC(C)(C)OC(=O)N1CCC(c2c(C(=O)NCc3cccc(Cl)c3)cnn2-c2ccc(F)cc2)CC1 | . | . | . | . | ? | 13µM*
COc1ccc(/C=N/NC(=O)c2ccc(NC(=O)c3cccc([N+](=O)[O-])c3)cc2)c(OC)c1 | ? | -11% | 0% | 16 | -26% | ?
CC(=O)N1c2ccc(S(=O)(=O)NCC3CCC(C(=O)NCc4ccc(C)cc4)CC3)cc2CC1C (stereo not drawn) | ? | 1% | -22% | 1 | 21µM* | 15µM*
CN(CC(=O)NCc1ccc(F)cc1)S(=O)(=O)c1ccc2[nH]c3c(c2c1)CCCC3 | . | . | . | . | 21µM* | 18µM*
COc1ccc(C(CNC(=O)c2ccc(OCc3ccccc3)cc2)N2CCOCC2)cc1 (stereo not drawn) | 6% | -10% | ? | -21 | ? | -18%
O=C(C[C@H]1CC[C@H]2[C@@H](COC[C@@H](O)CN2S(=O)(=O)c2ccccc2)O1)N[C@@H]1CCN(Cc2ccccc2)C1 | 0% | 2% | . | -10 | 4% | -7%
Cc1nnc(SCC(=O)N(CC(C)C)C2CCS(=O)(=O)C2)s1 (stereo not drawn) | -7% | -10% | 15% | 12 | -3% | 10%
O=C(Nc1cccnc1)c1ccc([N+](=O)[O-])s1 | ? | ? | ? | -2 | 0.73µM* | 0.65µM*
Cc1cc(C(=O)NCc2nc(-c3cccc(NC(=O)c4ccccc4)c3)oc2C)nc(C)n1 | . | . | . | . | -4%[9.04 µM] | -18%
SMILES | HT1080NT lethal | HT1080 IDH1KD tx | ELG1 DNA repair | IL1B secr inh | DT40 TDP1 CPT | DT40 TDP1 no CPT
COc1ccc(CN(C)CC(O)COC(c2ccccc2)c2ccccc2)c(OC)c1OC (stereo not drawn) | 23µM* | ? | ? | . | ? | ?
COc1ccc(-c2nn3c(-c4cc(-c5ccccc5)n[nH]4)nnc3s2)cc1OC | . | . | . | . | 2.8µM* | 4.5µM*
CCOC(=O)C1CCN(S(=O)(=O)c2ccc3c4c(cccc24)C(=O)N3CC)CC1 | -8% | -7% | ? | 39 | 3% | -8%
c1ccc2c(c1)ncn2CCn1cnc2ccccc21 | 18% | 16% | 4% | -5 | -14% | -6%
CN(C(=O)c1ccc(NC(=O)Cc2cccc(NC(=O)C3CCN(C(=O)C4CCCC4)CC3)c2)cc1)C1CC1 | -4% | -4% | . | -27 | 2% | ?
CN(C)C(=S)NC(=S)Nc1ccc2ccccc2c1 | 2% | -29% | . | 46 | ? | ?
CCCN1CCc2c(sc(NC(=O)c3ccc(S(=O)(=O)N4CCN(C(=O)OCC)CC4)cc3)c2C(N)=O)C1 | 7.3µM* | 6.5µM* | ? | -98* | ? | ?
CCOc1ccccc1N(CC(=O)Nc1ccccc1)S(=O)(=O)c1ccccc1 | -10% | -4% | ? | -1 | ? | 26µM*
CC(C)CCNC(=O)c1cc2c(=O)n3ccccc3nc2s1 | -2% | 16% | ? | -17 | 0% | ?
CCOC(=O)CCCc1sc(N)nc1-c1[nH]c(=O)[nH]c1C | -5% | 4% | ? | -83* | ? | -3%
Cc1nc(-c2ccc(F)cc2)sc1CCNC(=O)c1cccs1 | . | . | . | . | 21µM* | ?
O=C(Nc1nc(-c2cccs2)cs1)c1ccc(S(=O)(=O)N2CCCCC2)cc1 | ? | -18% | ? | ? | ? | ?
c1cc2c3c(c1)CCCN3CCC2 | . | . | . | . | -11% | -28%
Cc1cc(C)c(Cn2c3ccccc3c3cnn(CC(=O)NCCC4=CCCCC4)c(=O)c32)c(C)c1 | . | . | . | . | 21µM* | 16µM*
COc1cccc(OC)c1C(=O)Nc1cccc(-n2cnnn2)c1 | 9% | 6% | 0% | -7 | 4% | -5%
OC1(c2ccc(Cl)cc2)CCN(Cc2cn[nH]c2-c2ccccc2)CC1 | ? | ? | 3% | -53* | 16µM* | 15µM*
CN(C)CCCN(C(=O)c1ccc2c(c1)OCCO2)c1nc2ccc(Cl)cc2s1 | . | . | 19% | . | . | .
O=C(O)c1sccc1Oc1ccc(NS(=O)(=O)c2ccc(Cl)cc2)cc1 | 6% | 15% | -4% | 5 | 0% | -6%
CCC(=O)NC1=C(NC(C)c2ccccc2)C(=O)c2ccccc2C1=O (stereo not drawn) | -9% | -1% | -23% | 18 | ? | ?
